Compound activity deposited in PubChem BioAssay by National Center for Advancing Translational Sciences (NCATS).
NPC1 promoter act: activators of NPC1 promoter | Huh7 NPC1 promoter luciferase reporter, 24 h | Potency, µM (highest dose often 9.22 µM), inactives show at the top dose activation, most hits filed as activators | 320,000 compounds, 2.4% hits; also: % of control where 0% means no effect; nearly all actives have a fitted effect of over 60% in size
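NPC1 promoter–luciferase Huh7 cells; 24 h compound; luminescence.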
ELG1 repair inh: ELG1-dependent DNA repair inhibition. HEK293T ELG1-luciferase reporter, luminescence, 16 h; DNA damage induced by 5-fluorouridine. Potency, µM (doses to about 46.1 µM), for inactives: at the top dose activity change, negative = inhibition, actives largely listed as inhibitors. 330,000 compounds, 2.3% hits; also: % is scaled to controls: 0 for no effect and ±100 for the full control effect; nearly all actives have a fitted effect of over 55% in size
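Quantitative HTS, concentration-response format. 2,000 cells/well co-treated with 5-fluorouridine and compound, 16 hr in 5% CO2 at 37 °C; ONE-Glo luminescence read after 30 min.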
ELG1 genotox: inducers of genotoxicity in HEK293T ELG1-luciferase cells. Potency, µM (series often up to 46 µM), without a hit: at the highest dose activity change, positive = activation, most hits filed as activators. 330,000 compounds, 1.3% hits. HEK293T ELG1-luciferase reporter, luminescence, 16 h; also: % of control where 0% means no effect; nearly all actives have a fitted effect of over 60% in size
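16 hr compound incubation (37 °C, 5% CO2) of HEK293T cells carrying luciferase-tagged ELG1; luciferase then measured by ONE-Glo luminescence after 30 min at RT.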
FLuc counter: inhibits or activates purified firefly luciferase, miR-21 counter-screen | P08659 | Potency, µM (series often up to 57.5 µM), for inactives: top-dose activity change, negative = inhibition, actives largely listed as inhibitors | 360,000 compounds, 6.9% hits | AID 588342 | purified FLuc, Km substrates, luminescence inhibition;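 also: plate controls were vehicle for no effect and reference inhibitor for full effect; nearly all actives have a fitted effect of over 55% in size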
Target sequence (P08659 whole entry, looked up): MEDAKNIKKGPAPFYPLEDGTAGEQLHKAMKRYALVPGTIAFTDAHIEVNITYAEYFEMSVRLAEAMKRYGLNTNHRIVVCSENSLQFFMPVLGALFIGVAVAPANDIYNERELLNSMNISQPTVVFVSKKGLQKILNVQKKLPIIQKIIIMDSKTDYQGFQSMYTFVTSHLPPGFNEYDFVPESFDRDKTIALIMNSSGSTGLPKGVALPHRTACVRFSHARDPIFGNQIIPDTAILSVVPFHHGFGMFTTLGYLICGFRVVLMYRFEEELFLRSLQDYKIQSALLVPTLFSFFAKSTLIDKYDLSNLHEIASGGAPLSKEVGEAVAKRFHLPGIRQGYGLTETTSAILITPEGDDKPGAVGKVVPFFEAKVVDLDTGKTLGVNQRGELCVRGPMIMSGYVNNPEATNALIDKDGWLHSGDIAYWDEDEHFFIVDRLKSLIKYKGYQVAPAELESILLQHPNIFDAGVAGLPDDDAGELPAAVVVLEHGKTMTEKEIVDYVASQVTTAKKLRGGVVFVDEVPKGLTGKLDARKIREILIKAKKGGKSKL
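Purified P. pyralis luciferase (10nM final) with 10uM D-luciferin and 10uM ATP (Km levels) in 50mM Tris acetate pH 7.5, 10mM Mg acetate, 0.01% Tween-20, 0.05% BSA; qHTS 6-point titration, ~60 µM downward; luminescence read.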
Rab9 prom act: Rab9 promoter activation; Huh7 Rab9 promoter-luciferase reporter, luminescence, 24 h; Potency, µM (top dose mostly 9.22 µM), inactives show at the top dose activation, negative = inhibition, usual class: activators; 320,000 compounds, 2.8% hits; AID 485297; also: % of control where 0% means no effect; nearly all actives have a fitted effect of over 60% in size
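Quantitative HTS format; Huh7 Rab9-luciferase reporter cells (1500/well) receive compound 2 h post-plating, incubate 24 h at 37 °C, then get luciferase reagent for 10 min before luminescence reading.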
SMN2 splice enh: enhancers of SMN2 splice variant expression. 210,000 compounds, 2.8% hits. AID 1458. Potency, µM (highest dose often 46.1 µM), without a hit: at the top dose activity change, positive = activation, hits mostly activators. HEK293 SMN2-luciferase splicing reporter, luminescence, 30-36 h; also: % of control where 0% means no effect; nearly all actives have a fitted effect of over 55% in size
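qHTS luciferase splicing reporter: luminescence rises when SMN2 exon 7 is included in transfected HEK293 cells. Compound exposure lasted 30-36 h at 37C, with 4.5 mM final sodium butyrate as control, followed by a ONE-Glo read.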
* hit, by the source's call; ? = inconclusive; · = no result shown; [ ] = remark or other dose. Shown are actives, neighbours in structure and some others; about 9.3% of the full set was active somewhere. Calls follow the shape of the dose curve; as a rule, active = well fitted curve in the direction sought with a large enough effect; inconclusive = small, poorly fitted or top-dose-only effect, or another doubt; inactive = no such curve, though single readings can be large; an effect the other way counts as inactive or inconclusive. Potency is read from the fitted curve at half-maximal effect.

SMILES	NPC1 promoter act	ELG1 repair inh	ELG1 genotox	FLuc counter	Rab9 prom act	SMN2 splice enh
Cc1nn(C)c(NC(=O)c2ccccc2Cl)c1Br	-3%	18%	-2%	1%	4%	·
COc1ccc(C(=O)Nc2nnc(Cc3ccc(OC)c(OC)c3)s2)c(OC)c1	14%	-19%	12%	27µM*	15%	·
CC(=O)c1ccc(NC(=S)NCc2cccnc2)cc1	1%	?	-1%	7%	2%	24%
O=[N+]([O-])c1ccc(/C=N\N2CCN(c3ccc(Cl)cc3)CC2)cc1	-2%	1%	-4%	-3%	2%	0%
O=C(COC(=O)CCc1ccccc1)Nc1ccc(F)cc1Cl	1%	16%	1%	-3%	3%	·
CCOC(=O)N1CCC(NC(=O)CSCc2nc(-c3ccc(OCC)cc3)oc2C)CC1	-1%	13µM*	-9%	-18%	-1%	·
CC(=O)N1CCN(c2ccc(NC(=O)c3cccc(Cl)c3)cc2)CC1	2.2µM*	?	?	?	?	·
CCN(CC)S(=O)(=O)c1ccc(-c2nnc(SCC(=O)Nc3nc(C)cs3)o2)cc1	5%	-16%	-5%	-2%	-13%	6%
Cc1ccc(C(=O)Cn2nc(C(=O)O)c3ccccc3c2=O)cc1C	4%	0%	1%	6.7µM*	13%	·
CCOC(=O)Cc1csc(NC(=O)/C=C/c2ccc(OC)cc2)n1	29%	?	-2%	1.3µM*	12%	-13%
Cc1ccc(OCCC(=O)OCC(=O)Nc2cc(S(=O)(=O)N(C)C)ccc2C)cc1	-5%	6%	2%	11µM*	-2%	0%
Cc1ccnc(NC(=O)CCC(=O)N(Cc2ccco2)C(C(=O)NC(C)C)c2ccc(F)cc2)c1 (stereo unspecified)	3%	-4%	-30%	2%	-5%	·
Cc1ccccc1OCc1nc2c3cnn(C)c3ncn2n1	4µM*	?	5.8µM*	?	2.8µM*	?
O=C(N/N=C\c1ccc2c(c1)OCO2)c1ccc(Cn2cc(Br)c([N+](=O)[O-])n2)o1	3%	-3%	3%	6µM*	2%	·
CCC(C(=O)O)N1C(=O)C2CCCCC2C1=O (stereo unspecified)	0%	1%	-1%	-2%	-3%	·
Cc1ccccc1NC(=O)/C(=C/c1ccccc1)c1ccccc1	-3%	-13%	-3%	2%	-5%	-24%
Cc1ccc(NC2CCCN(C(=O)C3CCCCC3)C2)cc1C (stereo unspecified)	-3%	?	-12%	-4%	13%	·
Cc1cccn2cc(CCNS(=O)(=O)c3cccs3)nc12	-3%	17%	4%	-5%	18%	·
CC(=O)Nc1sc(N/N=C/c2ccccc2F)nc1-c1ccc(C)cc1	1%	0%	-2%	7.6µM*	10%	·
Fc1ccc2c(Cl)c(-c3nnc(-c4cccs4)o3)sc2c1	1.4µM*	?	0.65µM*	0.19µM*	0.56µM*	4.5µM*
COc1cccc(C2=NOC(C(=O)Nc3cccnc3Cl)C2)c1 (stereo unspecified)	0%	-16%	-3%	0%	-3%	-29%
CCC(CC)C(=O)Nc1ccccc1SCc1cc(=O)c2cccc(C)c2[nH]1	·	·	·	-8%	·	·
CCOC(=O)Cc1c(C)nc2c(C#N)c[nH]n2c1=O	-4%	2%	-1%	-3%	-2%	18%
Cc1cccc(C)c1NC(=O)CNC(=O)CCC(=O)N1CCOCC1	0%	4%	-1%	0%	-4%	·
CC(/C=N/NC(=O)c1cnccn1)=C\c1ccco1	?	?	?	12µM*	?	·
SMILES	NPC1 promoter act	ELG1 repair inh	ELG1 genotox	FLuc counter	Rab9 prom act	SMN2 splice enh
C=C1C=C(C(F)F)n2ncc(C(=O)NCc3ccccc3C(F)(F)F)c2N1	·	·	·	-1%	·	·
Cn1ccc2cc(-c3ccc4ncnc(NCc5cccs5)c4c3)ccc21	-6%	?	0%	?	0%	·
CC(=O)c1ccc(NC(=O)C(NC(=O)c2ccccc2)=C(C)C)cc1	1%	11%	0%	-1%	-3%	-2%
COc1ccc(CCNC(=O)C(=O)NCC2CCCN2S(=O)(=O)c2ccccc2)cc1 (stereo unspecified)	3%	?	-3%	?	-19%	·
CCN(CC)CCNC(=O)c1[nH]c2ccc(OCc3ccccc3)cc2c1C	-2%	7%	0%	-2%	-11%	-36%
COc1ccc(S(=O)(=O)N2CCCc3ccccc32)cc1OC	-2%	?	?	19µM*	-6%	·
Cc1cc(=O)nc2c3ccccc3n(CC(=O)NCCCN3CCCCC3C)n12 (stereo unspecified)	10%	24%	-2%	-4%	2%	·
COc1cc(OC)c(NC(=O)N2CCSc3ccccc32)cc1Cl	·	·	·	-19%	·	·
O=C(Nc1cc2c3c(c1)CC(=O)N3CCC2)c1ccc(Br)cc1	0%	?	11%	15µM*	0%	·
COc1ccc(OC2C(=O)N(CCc3ccc(OC)c(OC)c3)C2c2ccc3c(c2)OCO3)cc1 (stereo unspecified)	0%	18µM*	-6%	0%	0%	-37%
Cc1cc(C(=O)Nc2sc3c(c2C#N)CCCCC3)cs1	?	?	0.82µM*	0.95µM*	1.1µM*	11µM*
CC(c1ccon1)N(C)Cc1cn(C)nc1-c1cccc(Cl)c1 (stereo unspecified)	-5%	-3%	-3%	-1%	2%	·
Cc1nc2c(C(=O)N3CCCCC3)cnn2c(C)c1Cc1ccccc1F	1.6µM*	?	?	?	1.6µM*	?
CCOc1ccc(CCNC(=O)c2cccc(Nc3nc4ccccc4nc3-n3nc(C)cc3C)c2)cc1OCC	·	·	·	0%	·	3%
O=C(N/C=C/c1ccccc1)Nc1ccc(Cl)cc1	3.5µM*	?	?	6.7µM*	4.5µM*	?
Cc1ccc(NC(=S)N2CCc3[nH]c4ccccc4c3C2)cc1	1%	5%	0%	-19%	0%	·
CCCc1cc(=O)[nH]c2nnc(SCC(=O)Nc3cccc(NC(C)=O)c3)n12	-15%	8%	2%	-1%	-7%	·
O=C(CCCc1ccccc1)NCCS(=O)(=O)N1CCN(c2ccccc2F)CC1	20%	?	3%	?	19%	·
COC(=O)c1ccc(Cn2nnc3ccccc32)cc1	-2%	-2%	0%	4%	-2%	·
